A word on the viability: it is a read-out of living cells in per cent, often relative to untreated cells. By AC50 is commonly meant the midpoint of the concentration-response curve, whichever way the signal moves. The IC50 is the concentration that inhibits the measured activity by half.

Values without a mark were called inactive. Records with an inconclusive call do not appear. Activity calls are given as the source filed them. Unless noted, cut-off not given; nearly all actives show AC50 up to about 26 µM.

A short description of assay [1]: ovarian cancer cell viability with rucaparib, profiling panel, oncology-focused library, rucaparib conditional (AID 1508598;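 active means normalized viability below 100% at a tested concentration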). As to conditions: patient-derived ovarian cancer cells, CellTiter-Glo viability, 144 h, active compounds read low.
The nature of assay [2]: growth inhibition of DIPG glioma cells, dose response, cell-based, SU-DIPG-XVII, MIPE5.0, CellTiter-Glo, qHTS (AID 1347060).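 On AC50: cells exposed to compound for 48 hours before viability readout.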 As to conditions: SU-DIPG-XVII viability, CellTiter-Glo ATP luminescence.
Assay [3] in a line: growth inhibition of DIPG glioma cells, dose response, cell-based, SU-DIPG-XIII, MIPE5.0, CellTiter-Glo, qHTS (AID 1347064; cut-off not given, nearly all actives have AC50 up to about 23 µM;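 on AC50: cells exposed to compound for 48 hours before the viability read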). As to conditions: SU-DIPG-XIII viability, CellTiter-Glo ATP luminescence.
Assay [4] in a line: JHH-DIPG-1 glioma cell viability, MIPE5.0 library, CellTiter-Glo luminescence, qHTS (AID 1347067).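 Further: cells exposed to compound for 48 hours before readout.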 The conditions noted are these: JHH-DIPG-1 glioma viability, CellTiter-Glo ATP luminescence. For orientation: In ATP-based viability assays light output follows the ATP content of the culture.
Assay [5] is described as follows: SU-DIPG-XXV glioma cell viability, MIPE5.0 library, qHTS (AID 1347068; cut-off not given, nearly all actives have IC50 up to about 30 µM;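 on IC50: cells exposed to compound for 48 hours before viability readout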). (In general: In qHTS, concentration-response curves come from the screen itself.)
Assay [6] is described as follows: viability loss in pontine glioma line – cell-based, SU-DIPG-XXV, MIPE5.0, CellTiter-Glo, qHTS, dose response (AID 1347065).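 Further: cells exposed to compound for 48 hours before ATP readout.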 The conditions noted are these: CellTiter-Glo ATP luminescence.

For `Cc1nc2c(-c3cnc(N)nc3)nc(N3CCOCC3)nc2n1C(C)C`, the viability in assay [1] (at 0.313 µM, OCI-C5x cells, with rucaparib 10 µM, 100% = cells with rucaparib alone) is 102%; in assay [1] (at 0.313 µM, OCI-C5x cells, without rucaparib), 103%; in assay [1] (at 0.313 µM, OCI-P5x cells, with rucaparib 20 µM, 100% = cells with rucaparib alone), 68.3% (active); in assay [1] (at 0.313 µM, OCI-P5x cells, without rucaparib), 76.9% (active); in assay [1] (at 1.25 µM, OCI-C5x cells, with rucaparib 10 µM, 100% = cells with rucaparib alone), 69.8% (active); in assay [1] (at 1.25 µM, OCI-C5x cells, without rucaparib), 54.3% (active). In addition, the viability is 37.6% (active) in assay [1] (at 1.25 µM, OCI-P5x cells, with rucaparib 20 µM, 100% = cells with rucaparib alone); 34.8% (active) in assay [1] (at 1.25 µM, OCI-P5x cells, without rucaparib); 34.3% (active) in assay [1] (at 5 µM, OCI-C5x cells, with rucaparib 10 µM, 100% = cells with rucaparib alone); 32.9% (active) in assay [1] (at 5 µM, OCI-C5x cells, without rucaparib); 13.7% (active) in assay [1] (at 5 µM, OCI-P5x cells, with rucaparib 20 µM, 100% = cells with rucaparib alone); 14.6% (active) in assay [1] (at 5 µM, OCI-P5x cells, without rucaparib).
Take `Fc1ccc(-c2csc3ncnc(NCc4ccc5c(c4)OCO5)c23)cc1`: the AC50 was 20.9 µM (active) in assay [2], 16.6 µM (active) in assay [3] and 18.6 µM (active) in assay [4]. In addition, the outcome in assay [5] was inactive.
As for `CCCN1CCN(c2ccc(C(=O)NC3(C(=O)NCC#N)CCCCC3)cc2)CC1`, the result in assay [2], in assay [3], in assay [4] and in assay [5] was inactive.
`[2H]C([2H])([2H])C(O)([C@@H](C)/C=C/[C@@H](C)[C@H]1CC[C@H]2/C(=C/C=C3C[C@@H](O)C[C@H](O)C3)CCC[C@]12C)C([2H])([2H])[2H]`: the result in assay [2], in assay [3] and in assay [4] was inactive.
In the case of `CN1CCN(c2ncc(-c3cc(Cl)cc(Cl)c3Cl)c(N)n2)CC1`, the result in assay [2], in assay [3], in assay [4] and in assay [5] was inactive.
Take `CC(C)(C(=O)NCC(F)(F)C(F)(F)F)C(=O)N[C@@H]1C(=O)Nc2ccccc2-c2ccccc21`: the compound was called inactive in assay [2], in assay [3], in assay [4] and in assay [5].
`Cc1[nH]c2ccc(F)cc2c1-c1nc2c3cccnc3c3ncccc3c2[nH]1`: the results for the AC50 in assay [2], in assay [3] and in assay [6] were 6.79 µM (active), 1.35 µM (active) and 1.91 µM (active), respectively. In addition, in assay [5], the IC50 was 2.7 µM (active).
As to `COc1ccc2c(C(=S)N(C)CC(=O)O)cccc2c1C(F)(F)F`, the result in assay [2], in assay [3], in assay [4] and in assay [5] was inactive.
As for `C[C@@H](c1ccc2nccn2c1)n1nnc2ncc(-c3cnn(C)c3)nc21`, the call in assay [2], in assay [3], in assay [6] and in assay [5] was inactive.
As to `CCn1c(=O)c(-c2ccc(-c3cncc(C)n3)cc2Cl)cc2cnc(NCCC3CCN(C)CC3)nc21`, the compound was classed as inactive in assay [2], in assay [3] and in assay [4]. Also, the 50% inhibitory concentration (IC50) in assay [5] was 1.86 µM (active).
`NCC1CCN(c2nccc(-c3ccc4ccccc4c3)n2)CC1`: the concentration at half-maximal activity (AC50) is 11.8 µM (active) in assay [2], 16.6 µM (active) in assay [3] and 10.5 µM (active) in assay [4].
With `COc1cc(C)[nH]c(=O)c1CN1CCc2c(Cl)cc([C@H](OC)C3COC3)c(Cl)c2C1=O`, the compound was called inactive in assay [2], in assay [3], in assay [4] and in assay [5].
As to `CC(=O)Nc1ccc(C(=O)NC(C)(C)C)cc1`, the compound was called inactive in assay [2], in assay [3] and in assay [4].
Regarding `CC(C)[C@H]1C(=O)N[C@@H](CCCN=C(N)N)C(=O)NCC(=O)N[C@@H](CC(=O)O)C(=O)N[C@H](Cc2ccccc2)C(=O)N1C`, the compound was called inactive in assay [2], in assay [3], in assay [4] and in assay [5].
For the compound `CN[C@@H](C)C(=O)N[C@@H]1C(=O)N(Cc2c(C)ccc3ccccc23)c2ccc(C#N)cc2N(C(C)=O)[C@H]1C`, the compound was called inactive in assay [2], in assay [3], in assay [4] and in assay [5].
Regarding `C[C@@H]1O[C@@H](O[C@@H]2\C=C/C=C\C=C/C=C\C[C@H](C)OC(=O)/C=C\[C@H]3O[C@@H]3C[C@H](O)C[C@]3(O)C[C@@H](O)[C@@H](C(=O)O)[C@H](C2)O3)[C@H](O)[C@H](N)[C@@H]1O`, the result in assay [2], in assay [3], in assay [4] and in assay [5] was inactive.

Source of the values: PubChem BioAssay.
